Assay results reported in ChEMBL document CHEMBL3988442, “University of Dundee, Small-Polar-MMV Screening Library” (2021).
Hit rate of the full screen: of about 48,000 compounds, about 13,000 (27%) showed an effect of 50% or more. Some of the results follow.

system: Wolbachia pipientis; assay: Anti-Wolbachia Cell-Based Screen; type: functional; parameters: scale not given: in the data most compounds retested in dose-response had high values; conditions: 5 µM

SMILES	Percent Effect [%]
CC(C)C(=O)N1CCC2(CC1)NC(=O)[C@H]1CN(Cc3cccnc3)C[C@H]12	-21.16
CN(C)S(=O)(=O)N1C[C@@H]2COC[C@]2(COc2ccccn2)C1.O=C(O)C(F)(F)F	82.39
Cc1cc(NC(=O)NC(C)(C)c2nc(C)c(C)s2)no1	5.891
CN(C)Cc1nc(C(C)(C)NC(=O)c2nc3ccccc3s2)no1	8.405
CC(C)(C)OC(=O)NC(C)(C)c1noc(Cn2ccnc2)n1	11.22
Cc1ncc(CN(C)C(=O)Nc2cccc(C(=O)N3CCOCC3)c2)s1	-6.788
Cc1noc(C2CCN(C(=O)c3c(C)noc3C)CC2)n1	-1.195
CCc1ccc(C2CC(=O)Nc3cc(OC)c(NS(C)(=O)=O)cc32)o1 (stereo unspecified)	82.49
O=C(Cc1ccsc1)N1Cc2nc(CN3CCCCC3)oc2C1.O=C(O)C(F)(F)F	93.12
Cc1nc(CCNc2ccc(-c3nc(C)c(C)c(=O)[nH]3)cn2)cs1	1.722
CN1CCC(N2CCOC[C@H]2c2nc(-c3ccncc3)c[nH]2)CC1	-3.647
O=C(CN1C(=O)CCCc2sccc21)NC1CCc2nccn2C1 (stereo unspecified)	-8.511
COc1cccc(N2CCN(C(=O)CCO)CC2=O)c1	0.6756
CS(=O)(=O)N1CCOCC12CCN(c1nncs1)CC2	4.354
Cc1cnn(CC2CN(CC(=O)NCCc3cccs3)CCO2)c1 (stereo unspecified)	-8.737
COCCN1CCN(Cc2nc3c(s2)CCCC3)[C@H]2CS(=O)(=O)C[C@H]21	-3.056
Cc1cc(CNCc2c(C)nn(C)c2N2CCOCC2)no1	-8.986
Cn1cccc1C(=O)N1CCC2(CC1)c1nc[nH]c1CCN2S(C)(=O)=O	-21.07
CCc1ncnc(N(C)CC2CCCCO2)c1F (stereo unspecified)	6.222
c1ccc(-n2cc(CN3CCCC3Cn3cccn3)nn2)cc1 (stereo unspecified)	141.8
CC(C)[C@H]1CN(C2Cc3ccccc3C2)C[C@@H]1NS(=O)(=O)N(C)C	-3.523
O=C1CC(NS(=O)(=O)N2CCOCC2)CN1Cc1ccc(F)cc1 (stereo unspecified)	-0.715
CC1(C)CN(CC(F)(F)F)CCN1CC(=O)NC1CCCC1	1.341
Cc1cnn(CC2CCCN2C(=O)c2cnc(-c3ccco3)s2)c1 (stereo unspecified)	107.8

SMILES	Percent Effect [%]
COc1ccc(C(=O)N2CCN3C(=O)CNC(=O)[C@@H]3C2)cc1	-1.212
CC(C)(C)c1cnc(CN2CCC(NC(=O)CC3CCCC3)CC2)o1	1.419
O=C1CN(CC[C@@H](O)c2ccccc2)CCN1c1ccccc1Cl	-4.837
CNC(=O)[C@H]1C[C@@H]2CN(C(=O)c3ccncc3)C[C@@H]2N1S(C)(=O)=O.O=C(O)C(F)(F)F	89.45
Cc1n[nH]c(C)c1CCC(=O)NCC1CCCN(C2CCCC2)C1 (stereo unspecified)	80.33
O=C(CCCn1cnc2ccccc2c1=O)Nc1nc[nH]n1	118.2
CCC[C@H]1CN(c2nc(CO)cs2)C[C@@H]1NC(=O)C1(COC)CC1	96.14
Cc1nc(NC(=O)C2CCCN(C(=O)C3CC3)C2)sc1C (stereo unspecified)	22.45
Cc1nc(CCN2CCC(Oc3ccccc3F)CC2)c(C)s1	0
CC(=O)N1C[C@H]2CNC[C@@]2(C(=O)NCCOc2ccccc2F)C1	-24.48
CCN(CCc1nc2cc(C)ccc2[nH]1)C(=O)COC	16.32
COCCOc1ccccc1C(=O)Nc1c(C)cnn1CC1CC1	0.1744
N#Cc1cccc(C(=O)N2C[C@H](CO)C[C@H](CN3CCCC3)C2)c1	-1.985
N#Cc1ccc(NCCNc2ccc(C(F)(F)F)cn2)nc1	-10.16
CC(C)N1CCC(CC(=O)N(C)CC(=O)c2ccc(O)cc2)CC1	-41.3
COCC(=O)N1CCC2(CCCN(Cc3cc(OC)ccc3F)C2)C1 (stereo unspecified)	2.404
CC(NC(=O)NCCCN1CCCCCC1)c1nncn1C (stereo unspecified)	-1.343
CN(CCC#N)C(=O)Cc1csc(-c2ncccn2)n1	2.424
CC(=O)c1cc(CN2C[C@@H](C(=O)O)[C@H](c3cccnc3)C2)cs1	-13.15
CCN(CCc1nc2cc(C)ccc2[nH]1)C(=O)[C@@H](N)CCSC	1.745
CNc1nc(CNC(=O)Nc2ccc(OC(C)C)cc2C)cs1	3.504
CCN1CCn2c(C)cnc2C12CCN(C(=O)CC(C)C)CC2.O=C(O)C(F)(F)F.O=C(O)C(F)(F)F	-11.73
O=C(NCc1ccco1)[C@H]1C[C@H]2OCC[C@H]2N(S(=O)(=O)C2CC2)C1	-11.11
O=C(NCCc1cccc(Cl)c1)C1CCOCC1	2.096

SMILES	Percent Effect [%]
O=C(c1cc(C2CC2)on1)N1CCC(Oc2ncccc2Br)CC1	12.65
CNC(=O)[C@@H](C1CC1)N1CCC[C@H]1C(=O)NCC(C)C.Cl	5.18
Cc1ccsc1C(=O)NCCCn1nc2ccccn2c1=O	-12.31
Cc1ccc(-c2nc(CNCCn3cccn3)cs2)o1	-0.9463
CN(Cc1ccsc1)C(=O)c1n[nH]c(N)c1-c1ccccc1	96.05
Cc1cc(C)c(CNC(=O)NCCc2cccnc2)c(=O)[nH]1	-5.274
CCn1c(C)nnc1SCCNc1nc(C)nc2ncccc12	-6.645
Cc1ccc(CN(C)C(=O)CN2CCc3ccccc3C2)o1	87.7
O=C(NCc1cccc(F)c1)N1CCc2ncnc(NC3CC3)c2CC1	117.5
N#Cc1c(SCCN2CCOCC2)sc2c(O)cc(O)nc12	143.1
Cc1csc(CN2CCC[C@]3(C[C@@H](OCC4CC4)CO3)C2)n1.O=C(O)C(F)(F)F	105.3
CCO[C@@H]1CCN(C(=O)c2cnc(C)cn2)[C@@H]1Cc1cnn(C)c1	-1.532
Cc1ccc(CN2CCCn3cnc(COCC4CC4)c3C2)o1.O=C(O)C(F)(F)F	8.584
N#Cc1cn(C2CC2)c(=O)n(CC(O)c2ccc(OC(F)F)cc2)c1=O (stereo unspecified)	-10.28
COc1cccc(C)c1C(=O)N1C[C@@H](CN(C)C)[C@@H](CO)C1	-2.46
c1ccc(C(CC2CN(Cc3c[nH]cn3)CCO2)c2ccccc2)cc1 (stereo unspecified)	106.4
COc1cccc2c1OCC(NCCc1cnn(-c3ccccc3)c1)C2 (stereo unspecified)	-5.519
O[C@H]1CN(Cc2c[nH]nc2-c2ccccc2)CC[C@@]12CCCO2	151.3
CC(C)=CCN1CC2(CCN(Cc3ncc[nH]3)CC2)CC1=O	-7.691
COc1ccnc(N2CCN(C(=O)c3ccn(C)c(=O)c3)CC2)n1	101.7
CNc1cc(C2CCCN2C(=O)CCc2ccccc2F)ccn1 (stereo unspecified)	87.66
CC(C)C(C)NC(=O)CN1CCSCC1 (stereo unspecified)	15.54
Cn1cnnc1C1CCCN(C(=O)c2cc(Cl)c(Cl)n2C)C1 (stereo unspecified)	115.1
COc1ccc(Oc2ncccc2C(F)(F)F)cc1CN1CCCC1	21.25

SMILES	Percent Effect [%]
CC(C)(C)c1n[nH]c(C2CN(C(=O)Cn3ccccc3=O)CCO2)n1 (stereo unspecified)	103.2
CC(C)OCCC1CCCCN1S(N)(=O)=O (stereo unspecified)	5.549
Cc1cc(S(=O)(=O)NCC2CNCCOC2)c(C)cc1Cl (stereo unspecified)	-6.904
CC(C)NCC1OCCc2cn(C)nc21.O=C(O)C(F)(F)F (stereo unspecified)	25.68
CN(C)c1ccc(-c2cc(=O)n3c(n2)CCCCC3)cc1	163.6
CN(CCO)Cc1cc(Cl)ccc1OCC(O)CN1CCCCCC1 (stereo unspecified)	92.98
COc1ccnc(N(C)Cc2ccccc2OC(F)(F)F)n1	-0.2691
O=c1ccc(-n2ccnc2)nn1CCNS(=O)(=O)c1ccc(Br)cc1	-0.5803
Cc1cc(C2CCCN2C(=O)NCc2c(C)cc(C)[nH]c2=O)on1 (stereo unspecified)	97.2
O=C(c1ccncc1)N1CCN(C(=O)c2coc3ccccc23)CC1	-6.895
O=C1CC2(CCN(CCCO)CC2)CN1Cc1ccc(F)c(F)c1	111.9
COc1ccc(CN(C)C(=O)c2nnc(CN(C)C)o2)cc1	-11.59
Cc1ccc(S(=O)(=O)N2CCC(O)(CN(C)C)C2)cc1 (stereo unspecified)	128.7
O=C(N1CCCC1)N1Cc2nccn2CC(COc2cccnc2)C1.O=C(O)C(F)(F)F (stereo unspecified)	96.45
COc1cccc(CN(C(=O)Nc2nncs2)C2CCC(O)CC2)c1 (stereo unspecified)	4.875
COC(=O)C(O)C1CCN(Cc2cccc(-n3cccn3)c2)CC1 (stereo unspecified)	8.265
Cc1noc(CSc2ccc(C(F)(F)F)cn2)n1	-11.43
CSCCC(Nc1nc(C)cc(C)n1)C(=O)NC1CC1 (stereo unspecified)	102.4
Cc1nc(CN2CCC3(CCN(C(=O)c4ccoc4C)CC3)C2)cs1.O=C(O)C(F)(F)F	2.621
Cc1nc(C)n(CC2CCCN2Cc2ccccn2)n1 (stereo unspecified)	5.197
CC(C)=CCN1C[C@H]2CC[C@@H]1CN(C(=O)Cn1c(C)cc(C)nc1=O)C2	-7.163
CCCN(CC1COc2ccccc2O1)C(=O)CCn1cncn1 (stereo unspecified)	-2.229
CNc1cccc(C2CCN(C(C)=O)CC2)n1	105.5
COCCC(=O)N(Cc1cccnc1)CC1CCN(C2CCCC2)CC1	-4.098
